Lassa entry inh – blocks Lassa virus binding to or entry into cells. Lassa virus pseudotype entry inhibition, cell reporter. Potency, µM (titrated, usually from 37.9 µM), inactives show at the top dose activity change, negative = inhibition, usual class: inhibitors. 300,000 tested, 1.2% active; calls by dose curve; tested in HEK293 cells; also: nearly all actives have a fitted effect of over 50% in size
Vaccinia Venus – inhibitors of vaccinia virus (Venus reporter); Vaccinia virus Venus reporter expression, fluorescence; Potency, µM (highest dose often 36.5 µM), for the others: top-dose activity change, negative = inhibition, actives largely listed as inhibitors; 330,000 tested, 0.46% active; calls by dose curve; tested in A549 cells; also: nearly all actives have a fitted effect of over 30% in size
FMDV antiviral – foot and mouth disease virus antiviral activity; AID 1159524; Potency, µM (highest dose often 57.9 µM), inactives show top-dose activity change, negative = inhibition, actives largely listed as inhibitors; 410,000 tested, 1.2% active; FMDV antiviral cell-based qHTS; calls by dose curve; tested in HEK293T cells; also: read-out not given here; nearly all actives have a fitted effect of over 45% in size
Sm TGR inh – blocks Schistosoma mansoni thioredoxin glutathione reductase | purified TGR, DTNB reduction, TNB absorbance 405 nm | Potency, µM (doses to about 114 µM), without a hit: at the top dose activity change, negative = inhibition, hits mostly inhibitors | 360,000 tested, 3% active | AID 485364; active = well fitted inhibition curve with a large enough effect; inconclusive = small, poorly fitted or top-dose-only effect; inactive = no such curve, though single readings can be large or run the other way; also: nearly all actives have a fitted effect of over 60% in size
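Kinetic colorimetric format: TGR-catalysed, NADPH-driven DTNB reduction monitored via TNB absorbance. Enzyme dispensed at 20 nM; compound exposure 15 min at room temperature before reaction start.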
MARV entry inh – inhibitors of Marburg virus binding or cell entry. AID 540276. 300,000 tested, 1.8% active. Marburg virus pseudotyped entry inhibition, cell reporter. Potency, µM (top dose mostly 37.8 µM), for the others: at the highest dose activity change, negative = inhibition, actives largely listed as inhibitors; calls by dose curve; tested in HEK293 cells
Vaccinia mCherry – vaccinia inhibition (mCherry reporter); Vaccinia virus mCherry reporter infection, fluorescence; Potency, µM (highest dose often 36.5 µM), inactives show top-dose activity change, negative = inhibition, actives largely listed as inhibitors; 310,000 tested, 0.63% active; AID 720579; calls by dose curve; tested in A549 cells; also: nearly all actives have a fitted effect of over 35% in size
* hit, by the source's call; i = inactive; ? = inconclusive; . = no result shown; [ ] = remark or other dose. Hits are enriched below; roughly 5.4% of the tested compounds scored in any of these assays. % is scaled to controls: 0 for no effect and ±100 for the full control effect; potency is read from the fitted curve at half-maximal effect.

SMILES	Lassa entry inh	Vaccinia Venus	FMDV antiviral	Sm TGR inh	MARV entry inh	Vaccinia mCherry
O=C(O)CC1C(=O)NCCN1C/C=C/c1ccccc1 (centres undefined)	.	-7%	-4%	40µM*	.	-14%
CCn1c(SCC(=O)N2CCc3ccccc32)nnc1-c1c[nH]c2ccccc12	?	-14%	32µM*	5%	?	.
CCOC(=O)c1c(C)oc2c1c(C(c1ccncc1)N1CCOCC1)c(O)c1ccccc12 (centres undefined)	?	-9%	0%	1.3µM*	?	.
COC(=O)C1=C(C)N(Cc2ccccc2)C(=O)NC1CCc1ccccc1 (centres undefined)	.	.	.	.	23%[14.2 µM]	.
CCOc1ccccc1N1C(=O)CC(Nc2ccc(N3CCOCC3)cc2)C1=O (centres undefined)	-11%	6%	-4%	18µM*	15%	-4%
Cc1cc(C(=O)c2ccc(C(C)(C)C)cc2)c(NC(=O)CCl)s1	?	-17%	35µM*	10%	?	-3%
Brc1ccc(C2Nc3cccc4cccc(c34)N2)o1	-1%	17%	.	?	-9%	-9%
Cc1cccc(OCC(=O)Nc2ccc(N3CCN(C(=O)c4ccco4)CC3)cc2)c1	?	?	16µM*	12%	?	?
CC(=O)SC1CC(=O)N(c2ccc(C(C)(C)C)cc2)C1=O (centres undefined)	3%	0%[7.34 µM]	6%	?	6%[46.1 µM]	-2%[7.34 µM]
CC(C)(C)c1cc(CCC(=O)NCC2CCCO2)cc(C(C)(C)C)c1O (centres undefined)	30%[46.1 µM]	-20%	0%	0%	8%[46.1 µM]	4µM*
Cc1ccc(CN(C)C(=O)c2cccc(S(=O)(=O)N3CCCC3)c2)o1	13%[46.1 µM]	13%	3%	.	-2%[46.1 µM]	i
O=C(CC1C(=O)NCCN1Cc1ccc(Cl)c(F)c1)NC1CCC1 (centres undefined)	19%[46.1 µM]	-18%	-10%	40µM*	1%[46.1 µM]	-18%
CCCN1CNc2c(c(=O)[nH]c(=S)n2CCc2cccc(C)c2C)C1	.	-8%	.	.	.	i
Cc1ccc2ccc(S(=O)(=O)NCc3ccco3)cc2c1	-3%	-8%	79%	13µM*	?	-8%
Cc1nn2c(COc3ccc(NC(=O)c4ccccc4Cl)cc3)nnc2c2ccccc12	?	-30%	-28%	-14%	7.1µM*	i
Cc1ccc(CSc2cn(CC(=O)N3CCCC3)c3ccccc23)cc1	-14%[46.1 µM]	-15%	21%	3%	.	-16%
COC(=O)c1[nH]c2cccc(Cl)c2c1NC(=O)CN(C)C1CCCCC1	-2%	-9%	-5%	-5%	11µM*	.
O=c1[nH]cnc2c1sc1nc3c(c(-c4ccc(Cl)cc4)c12)CCC3	0%	2.8µM*	?	-21%	?	.
CC(=O)NC(=O)NC1OC(=O)C(Cl)=C1Cl (centres undefined)	-23%	.	?	3.5µM*	?	.
COc1cc(CNc2ccc3[nH]c(=O)[nH]c3c2)cc(Br)c1OCc1ccccc1F	-23%[46.1 µM]	?	?	?	?	6.3µM*
CCOc1ccc(CC(=O)NCCc2csc(-c3ccc(C)cc3)n2)cc1	-25%[46.1 µM]	-22%	-4%	17%	.	-18%
CCCCc1nn2c(=O)cc(COC(=O)c3cccc(OC)c3)nc2s1	5%[46.1 µM]	-7%	-24%	-11%	.	-9%
O=C(N/N=C/c1ccccc1[N+](=O)[O-])c1ccc2c(c1)OCCO2	1.4µM*	-18%	?	-16%	2.5µM*	?
Cc1nc2ccccn2c1C(=O)N/N=C/c1ccc(CNC(=O)C(=O)Nc2ccccc2)o1	-4%	-3%	-10%	-18%	-10%	-10%
CCCSc1oc(-c2ccco2)nc1S(=O)(=O)c1ccc(C)cc1	-6%[46.1 µM]	-12%	4%	-31%	?	?
SMILES	Lassa entry inh	Vaccinia Venus	FMDV antiviral	Sm TGR inh	MARV entry inh	Vaccinia mCherry
Cc1cc(C)cc(NC(=O)C2CCCN(c3cnccn3)C2)c1 (centres undefined)	10%[46.1 µM]	-4%	-13%	3%	1%[46.1 µM]	3%
COCCNC(=O)Cn1cc(S(=O)(=O)Cc2ccccc2Cl)c2ccccc21	-2%[46.1 µM]	-5%	17%	1%	.	i
Cc1ccc(-c2ccc(/C=N/NC(=O)Cc3nnc(N)s3)o2)cc1Cl	.	.	-16%	4%	.	.
COCCN1CCN(Cc2cn(C)nc2-c2cccc(Cl)c2)CC1	-12%	-3%	-6%	-4%	29%[46.1 µM]	-3%
Cc1ccc(CN=C(N)Nc2nc(C)cc(C)n2)cc1	-23%	?	-24%	.	11µM*	?
CCOC(=O)C(C)Oc1cccc2c(=O)n(CC(=O)NCc3ccc4c(c3)OCO4)ccc12 (centres undefined)	.	?	-12%	1%	.	100µM*
COc1ccc(NC(=O)CSc2ccc(-c3cccs3)nn2)cc1	-3%[46.1 µM]	-10%	?	8%	.	-13%
CCN(C(=O)COC(=O)c1cc(-c2cccs2)nc2ccccc12)C1CCS(=O)(=O)C1 (centres undefined)	16%[46.1 µM]	-7%	0%	-10%	1%[46.1 µM]	-9%
O=C(CCSCc1cccc(Cl)c1)N1CCN(c2ccc(Cl)cc2)CC1	?	0%	-21%	18%	.	-3%
Cc1ccc(NC(=O)c2oc3ccc(S(=O)(=O)N4CCCCCC4)cc3c2C)cc1Cl	-10%[46.1 µM]	-17%	?	3%	.	-26%
COc1cc(OC)cc(-c2sc3ccc(OC)cc3c2C#CCCO)c1	.	?	-7%	25µM*	.	-18%
CC[N+](C)(C)c1ccc(/C=C/c2ccnc3ccccc23)cc1	.	i	.	.	.	i
CCOC(=O)CN1C(=O)[C@]2(OCCC=C[C@@H]2C)c2ccccc21	.	.	.	.	1%[14.2 µM]	.
Cc1ncc(CO)c(/C=N/Nc2ccc(C(F)(F)F)cn2)c1O	?	-17%	6%	4%	4µM*	?
COc1ccc(C2C=C(c3ccc(Br)s3)Nc3ncnn32)cc1OC (centres undefined)	.	.	.	50µM*	-8%	.
CN(C)c1ccc(CNc2ccc3c(c2)ncn3C)cc1	-28%	.	-2%	35µM*	?	.
CC(=O)N(C1=C(N2CCOCC2)C(=O)c2ccccc2C1=O)c1ccc(C(=O)O)cc1	.	.	?	2.8µM*	.	.
CCCS(=O)(=O)c1nc(S(=O)(=O)c2ccc(C)cc2)c(N2CCC(C(N)=O)CC2)s1	.	.	20%	45µM*	.	.
CC(C)COc1ccc(C(=O)N[C@@H](CC(C)C)C(=O)O)cc1	.	.	.	.	27%	.
O=C(NNC(=O)c1ccc(NC(=O)c2ccccc2)cc1)c1ccc(F)cc1	.	.	-5%	-19%	.	.

Screening data: PubChem, National Center for Advancing Translational Sciences (NCATS)
